Sampled rows, rich in hits. Any-hit rate of the full collection: about 19%.
TDP1 block – qHTS Assay for Inhibitors of Tyrosyl-DNA Phosphodiesterase (TDP1); Tyrosyl-DNA phosphodiesterase 1 (Homo sapiens), Q9NUW8; recombinant TDP1, AlphaScreen DNA substrate cleavage; Potency, µM (series often up to 130 µM), for inactives: at the highest dose activity change, negative = inhibition, usual class: inhibitors; 350,000 tested, 0.28% active; AID 485290, 2010; further: nearly all actives have a fitted effect of over 40% in size
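E. coli-derived human Tdp1, 1 nM final. Cpd preinc 15 min RT; substrate 15 nM final, 5 min RT; AS bead mix 10 ug/ml final, 10 min RT. Signal loss = tyrosine-FITC cleavage. No-enzyme wells = max signal.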
DT40 TDP1 CPT – qHTS for Inhibitors of human tyrosyl-DNA phosphodiesterase 1 (TDP1): qHTS in cells in presence of CPT; chicken DT40 Tdp1-/-;hTDP1 cells + 20 nM CPT, ATP luminescence, 48 h; Potency, µM (top dose mostly 46.2 µM), for inactives: at the highest dose activity change, negative = growth inhibition, actives largely listed as inhibitors; 420,000 tested, 12% active; AID 686979, 2013; further: nearly all actives have a fitted effect of over 55% in size
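Chicken DT40 Tdp1-/- cells stably complemented with human TDP1 were seeded at 400 cells/well in medium containing 20 nM camptothecin, exposed to pin-transferred compounds, and grown at 37 °C for at least 48 hr. Viability was read as ATP luminescence.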
VP16 counter – VP16 counterscreen qHTS for inhibitors of ROR gamma transcriptional activity; Drosophila S2 Gal4-VP16 UAS-luciferase, luminescence, 20 h; Potency, µM (highest dose often 53.6 µM), without a hit: top-dose activity, negative = inhibition, most hits filed as inhibitors; 310,000 tested, 3.5% active;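 further: Gal4-VP16 expression switched on by copper sulfate through the metallothionein promoter; nearly all actives have a fitted effect of over 50% in size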
TDP1 cell noCPT – qHTS for Inhibitors of human tyrosyl-DNA phosphodiesterase 1 (TDP1): qHTS in cells in absence of CPT. DT40 Tdp1-/- hTDP1 cells, no CPT, ATP luminescence, 48 h. Potency, µM (series often up to 46.2 µM), for inactives: top-dose activity change, negative = growth inhibition, usual class: inhibitors. 420,000 tested, 15% active. AID 686978, 2013; further: nearly all actives have a fitted effect of over 55% in size
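Stably hTDP1-transfected Tdp1-null chicken DT40 cells were treated with library compounds minus camptothecin and grown for at least 48 hr at 37 °C, after which cellular ATP was quantified by luminescence.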
RORg inh – qHTS for inhibitors of ROR gamma transcriptional activity; Nuclear receptor ROR-gamma (Mus musculus), P51450; Drosophila S2 Gal4-RORgamma UAS-luciferase reporter, 20 h; Potency, µM (highest dose often 53.6 µM), for the others: at the highest dose activity change, negative = inhibition, usual class: inhibitors; 310,000 tested, 5.4% active; further: nearly all actives have a fitted effect of over 60% in size
Target sequence (P51450 whole entry, looked up, the tested form may be a part): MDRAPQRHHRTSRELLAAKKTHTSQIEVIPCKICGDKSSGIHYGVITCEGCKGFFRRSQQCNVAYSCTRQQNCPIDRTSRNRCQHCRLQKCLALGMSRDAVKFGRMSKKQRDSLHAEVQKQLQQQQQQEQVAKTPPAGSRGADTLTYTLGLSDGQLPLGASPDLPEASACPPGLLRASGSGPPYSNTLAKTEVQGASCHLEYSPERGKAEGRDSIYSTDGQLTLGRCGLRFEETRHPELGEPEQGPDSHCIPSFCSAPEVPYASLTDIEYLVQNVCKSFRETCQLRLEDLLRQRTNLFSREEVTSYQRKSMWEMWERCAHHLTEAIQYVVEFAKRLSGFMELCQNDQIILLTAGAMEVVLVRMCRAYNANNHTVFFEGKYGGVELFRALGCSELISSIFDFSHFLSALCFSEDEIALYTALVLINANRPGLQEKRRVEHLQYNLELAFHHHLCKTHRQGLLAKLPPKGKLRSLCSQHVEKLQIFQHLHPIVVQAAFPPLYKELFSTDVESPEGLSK
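A Gal4/UAS one-hybrid system in insect cells: metallothionein-promoter Gal4–ROR gamma fusion plus Photinus luciferase reporter. Copper sulfate 700 uM final, 20 hr ambient incubation, luminescent detection after 10 min with reagent.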
* = called active by the depositor; ? = inconclusive; . = no result shown; [ ] = dose if it differs, or a comment. The call rests on the fitted dose curve; in most records, active means well fitted curve in the direction sought with a large enough effect; inconclusive means small, poorly fitted or top-dose-only effect, or another doubt; inactive means no such curve, though single readings can be large; an effect the other way counts as inactive or inconclusive. On the % scale 0 is the no-effect control and ±100 the full control effect; potency means the concentration at half of the fitted maximal effect.

SMILES | TDP1 block | DT40 TDP1 CPT | VP16 counter | TDP1 cell noCPT | RORg inh
CCN(CC)CCCNc1nc2ccccc2c2[nH]c3ccc(OC)cc3c12 | . | 5.2µM* | . | 2.9µM* | .
Cc1ccc(Sc2nnc(Cc3ccccc3)c3ccccc23)cc1 | 0% | 26µM* | ? | 23µM* | 13µM*
CSc1ccc(CN(C)C(=O)C(Cc2ccccc2)NC(=O)c2ccccc2)cc1 (stereo not drawn) | 5% | ? | 16% | ? | ?
CCc1nc(SCC(=O)Nc2nnc(CC)s2)c2c(=O)n(C)c(=O)n(C)c2n1 | 2% | 6.5µM* | ? | 8.2µM* | 36%
CC(=O)Nc1cccc(-c2cc(NC=O)c3ncc(-c4cccc(C(C)=O)c4)n3c2)c1 | . | ? | . | 21µM* | .
CSc1nc(O)c(/C=C2\C=Nc3ccccc32)[nH]1 | 8% | ? | -4% | ? | ?
O=S(=O)(c1ccc(Br)cc1)c1cnc2ccccc2n1 | 2% | 26µM* | ? | ? | 11µM*
Cc1c(NC(=O)c2cc(=O)c3cc(Cl)ccc3o2)c(=O)n(-c2ccccc2)n1C | 0% | 0% | . | 0% | .
CCOC(=O)c1cc2c(=O)n3cccc(C)c3nc2n(CC(C)C)c1=NC(=O)c1ccco1 | -3% | ? | 5% | 21µM* | 6%
O=C(CSc1ccc2ccccc2c1)NCCc1ccc(O)c(O)c1 | -5% | 16µM* | 1% | 23µM* | ?
Nc1c(C(=O)NCc2ccc(Cl)cc2)sc2nc(-c3ccc(F)cc3)ccc12 | 2% | 18µM* | . | 21µM* | .
Cc1ccc(NC(=O)c2cc(-c3ccc4c(c3)OCO4)on2)cc1 | 2% | ? | 1% | ? | 0%
Cc1ccc(NC(=O)CS(=O)CC(=O)Nc2ccc(N3CCOCC3)cc2)cc1Cl (stereo not drawn) | 0% | 21µM* | ? | 29µM* | -2%
Cc1cccc(C(=O)OCC(=O)NC(C)CCc2ccccc2)c1 (stereo not drawn) | -1% | 0% | -3% | 10% | -19%
O=C(Cn1ncc2c3ccccc3n(Cc3ccccc3F)c2c1=O)NCCCN1CCCC1=O | 2% | ? | -5% | -20% | 4%
CC(C)CN1CCC(=O)N([C@H](COc2ccccc2)Cc2ccccc2)CC1 | . | 23µM* | -7% | 11µM* | -15%
CCOc1ccc(N(CC(=O)Nc2cccc(OC)c2)S(=O)(=O)c2c(C)noc2C)cc1 | 1% | 13µM* | ? | 18µM* | ?
COc1cc(C(=O)NCC(=O)N2CCN(S(=O)(=O)c3cc(C)ccc3C)CC2)cc(OC)c1OC | 2% | 5.8µM* | 8% | 3.7µM* | 23%
CC(=O)c1cccc(NC(=O)CCn2nc(C)c(S(=O)(=O)N3CCCCC3)c2C)c1 | -1% | ? | . | ? | .
COc1ccc(/C=C/C(=O)Nc2ccc(S(=O)(=O)N3CCOCC3)cc2)c(OC)c1 | 0% | ? | . | 18µM* | .
CCS(=O)(=O)N1CCc2cc(C(=O)N3CCN(c4cccc(C(F)(F)F)c4)CC3)ccc21 | 14% | ? | . | 23µM* | .
CCOc1nc(C)ccc1-c1noc(-c2cccnc2)n1 | . | -7% | 2% | -25% | 19%
COCCn1nnnc1C(c1cc2cc(C)ccc2[nH]c1=O)N1CCCCCC1 (stereo not drawn) | -2% | -11% | -9% | -15% | 0%
COc1ccc(N2CCN(C(=O)c3ccc(C)c(NC(=O)c4nsc5ccccc45)c3)CC2)cc1 | 3% | 26µM* | . | ? | .
COc1cccc(OC)c1C(=O)NC(=S)N1CCN(c2ccc(C(F)(F)F)cc2[N+](=O)[O-])CC1 | 9% | ? | 22µM* | ? | 7.1µM*
SMILES | TDP1 block | DT40 TDP1 CPT | VP16 counter | TDP1 cell noCPT | RORg inh
CCOc1ccc(-c2nnc(SCC(=O)Nc3ccccc3C(F)(F)F)o2)cc1 | 9% | ? | . | ? | .
COc1cc(Cl)c(C)cc1NC(=O)CSc1ncc(S(=O)(=O)c2ccc(C(C)(C)C)cc2)c(=O)[nH]1 | ? | 2% | . | 2% | .
Cc1ccccc1-c1noc(-c2cc(C(C)C)[nH]n2)n1 | 0% | ? | . | ? | .
COc1cc(CNn2c(C)n[nH]c2=S)cc(Cl)c1OCc1ccccc1 | -3% | -23% | -15% | -12% | 7.9µM*
O=C1c2cccnc2-c2ncccc21 | 5% | 1% | 2% | -15% | -10%
COc1ccc(CCn2c(NN=C(C)C)nc3c2c(=O)[nH]c(=O)n3C)cc1 | . | ? | -4% | ? | -3%
COC(=O)c1ccccc1NC(=S)NC(=O)c1ccc2ccccc2c1 | 8% | ? | ? | ? | ?
O=C(Nc1ccc2c(c1)OCO2)Nc1ccc2c(c1)OCO2 | 3% | -11% | 0% | 7% | -14%
CC(=O)C1=CCC(c2ccccc2)N(S(=O)(=O)c2ccccc2C)C1 (stereo not drawn) | . | ? | . | 21µM* | .
COc1ccc(/C=C/c2nc3ccccc3n2Cc2ccc(OC)c(OC)c2)cc1 | 3% | ? | ? | ? | 13µM*
CCOC(=O)[C@]12CCCC=C1N(Cc1ccc3c(c1)OCO3)C(=O)[C@H](CC(=O)NCCCN1CCCC1=O)C2 | . | 1% | . | -5% | .
CC(=O)NC(c1ccccc1)c1nc(-c2cnc3ccccc3c2)cs1 (stereo not drawn) | . | 12µM* | . | 21µM* | .
CCN(CC)c1ccc(NC(=O)C2CCN(S(=O)(=O)c3cnc[nH]3)CC2)c(C)c1 | 2% | ? | . | -6% | .
COc1ccc(C(CC(=O)N2CCOCC2)c2c(O)cc(OC)cc2OC)cc1 (stereo not drawn) | 7% | 1% | 0% | -6% | -29%
CCOC(=O)c1sc(NC(=S)NC(=O)C2CC2)cc1C | -8% | -5% | 1µM* | -29% | 1µM*
O=C(Nc1nc(-c2cccs2)cs1)C1=COCCO1 | -8% | ? | -9% | 23µM* | 23%
COCCn1nnnc1CN(CCc1ccccc1)Cc1cc2ccc(C)cc2[nH]c1=O | 5% | ? | 5% | 26µM* | -7%
COc1ccc2nc(NC(=O)CSc3cn[nH]n3)sc2c1 | 2% | -2% | -13% | 10% | 11%
COc1ccccc1-c1csc(Cc2nnc3n2CCCCC3)n1 | 4% | -3% | 10% | -15% | -27%
NNC(=O)c1sc(-c2ccccc2)cc1N | -1% | ? | ? | ? | ?

Assay outcomes deposited in PubChem by National Center for Advancing Translational Sciences (NCATS).
